Screens deposited in PubChem BioAssay by National Center for Advancing Translational Sciences (NCATS).
CHX counter: Cycloheximide Counterscreen for Small Molecule Inhibitors of Shiga Toxin. cell reporter, cycloheximide protein synthesis inhibition counterscreen. max response, %. AID 2314, 2010. actives 12% (n = 300,000); in the data active = max response mostly above about 13%, no sharp cut-off; inactive = mostly below about 14%; also: read at 38.3 µM for the half of the compounds with a filed dose; 0% is about no effect
Pf growth 48h: Primary qHTS for delayed death inhibitors of the malarial parasite plastid, 48 hour incubation; P. falciparum luciferase growth in erythrocytes, 48 h; Potency, µM (top dose mostly 28.7 µM), without a hit: top-dose activity change, negative = inhibition, most hits filed as inhibitors; actives 5.9% (n = 310,000); AID 504832, 2011; also: potency is read from the fitted curve at half-maximal effect; % is scaled to controls: 0 for no effect and ±100 for the full control effect
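Firefly luciferase activity from engineered P. falciparum reports growth; inhibitors lower the luminescent signal. Cultures contained 2% hematocrit erythrocytes at 0.1% final parasitemia.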
Pf growth 96h: Primary qHTS for delayed death inhibitors of the malarial parasite plastid, 96 hour incubation; P. falciparum luciferase reporter growth, 96 h; Potency, µM (titrated, usually from 28.7 µM), without a hit: at the top dose activity change, negative = inhibition, usual class: inhibitors; actives 6.9% (n = 320,000); AID 504834, 2011; also: potency is read from the fitted curve at half-maximal effect; % is scaled to controls: 0 for no effect and ±100 for the full control effect
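Luminescence readout: decreased luciferase signal marks inhibited growth of reporter-expressing P. falciparum in infected red cells (2% hematocrit, 0.05% parasitemia final), exposed to compound two generations (96 h, 37 C, 5% CO2).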
Shiga inhibitor: A qHTS for Small Molecule Inhibitors of Shiga Toxin | Vero cells, Shiga toxin protein synthesis inhibition reporter | inhibition, % at 38.7 µM | actives 9.2% (n = 290,000) | AID 2315, 2010; in the data active = inhibition mostly above about 28%, no sharp cut-off; inactive = mostly below about 43%; also: 0% is about no effect
Starred values were filed as active, the others as inactive; i = inactive; u = inconclusive; x = not tested or not shown; [ ] = dose if it differs, or a comment. This is a sample that favours compounds with a hit; in the whole collection about 21% have one here. Unless noted, calls follow the shape of the dose curve; as a rule, active = well fitted inhibition curve with a large enough effect; inconclusive = small, poorly fitted or top-dose-only effect, or another doubt; inactive = no such curve, though single readings can be large or run the other way.

SMILES	CHX counter	Pf growth 48h	Pf growth 96h	Shiga inhibitor
CNC(=O)N(O)C1N(/N=C/c2ccccc2F)C(=S)SC1(C)C (stereo not drawn)	-4	1%[0.00184 µM]	1%	-10
Cc1cccc(-c2nsc(SCC(=O)NCC3CCCO3)n2)c1 (stereo not drawn)	44*	45%	70%	91*
CCC(=O)Nc1nnc(CSCc2ccc(F)cc2)s1	-4	x	0.93µM*	-10
CCc1ccc2nc(N)sc2c1	39*	i	256%	75*
N#CC1(NC(=O)CSc2nnc(Cc3ccccc3)o2)CCCCC1	x	-18%	u	x
COc1cc(CNCc2cccnc2)ccc1OCc1ccccc1	36*	65%	67%	76*
CCOC(=O)C(NCc1ccccc1OC)(NC(=O)c1ccccc1)C(F)(F)F (stereo not drawn)	-2	u	16%	-7
O=C(CCc1ccc(S(=O)(=O)NC2CCCCC2)cc1)NCc1ccc(Cl)cc1	-1	-10%	x	9
CC(C)(C)c1ccc(OCCC(=O)Nc2cccc(S(=O)(=O)N3CCCC3)c2)cc1	x	10µM*	u	x
COC(=O)c1ccccc1NC1=C/C(=N\S(=O)(=O)c2ccc(C(=O)O)cc2)c2ccccc2C1=O	3	1.5µM*	13%	17
COCCn1cnc2c1c(=O)n(CC(=O)Nc1cc(C)on1)c(=O)n2Cc1ccccc1	-2	u	u	-18
CC1CCN(Cc2c(C(=O)N/N=C/c3cccc(Cl)c3)nnn2-c2nonc2N)CC1	1	8%	-20%	-6
Cc1ccc(Oc2cc(-n3nc(C)cc3C)ncn2)cc1	17*	40%	72%	59*
CCC(=O)Nc1ccccc1C(=O)C(=O)Nc1ccccc1	35*	127%	u	38*
CCN(CC)C(=O)COc1coc(CN2CCN(c3ccccc3)CC2)cc1=O	4	-5%	10µM*	-5
O=C(/C=C/c1ccccc1)CC(=O)c1ccccc1O	25*	8%	u	27*
C#CCOC(=O)Nc1ccc(OCC(F)(F)F)nc1	21*	35%	39%	46*
O=C(N/N=C/c1cccc(O)c1)c1ccc(COc2cccc3cccnc23)cc1	21*	-16%	u	35*
Nc1cccc(C(=O)OCC(=O)NC2CCCc3ccccc32)c1 (stereo not drawn)	-6	12µM*	19%	17
Cc1ccccc1C(=O)N1CCC(C(=O)Nc2ccccn2)CC1	x	u	2%	x
Cc1ccc(S(=O)(=O)N(c2ccc(Br)cc2)C2C=CS(=O)(=O)C2)cc1 (stereo not drawn)	-2	u	15%	-13
CCN(CC(=O)N1CCOCC1)S(=O)(=O)c1cc(Cl)ccc1Cl	-3	-12%	-5%	-8
CC1=C(C)CC(C(=O)NC2CCN(C(C)C)CC2)C(C(=O)O)C1 (stereo not drawn)	-2	5%	-2%	-9
Cc1ccc(N(CC(=O)Nc2ccc(Br)c(C)c2)S(=O)(=O)c2c(C)[nH]c(=O)[nH]c2=O)cc1	-4	5%	u	-4
Cc1ccc(S(=O)(=O)/N=C2\C=C(Nc3cccc(C(=O)O)c3)C(=O)c3ccccc32)c(C)c1	24*	1.7µM*	19%	64*
SMILES	CHX counter	Pf growth 48h	Pf growth 96h	Shiga inhibitor
CN(C)S(=O)(=O)c1cccc(NC(=O)c2cccc(N3C(=O)CCC3=O)c2)c1	x	u	0%	x
CCN(CC)S(=O)(=O)c1cc(C(=O)Nc2cccnc2Cl)ccc1Cl	5	-2%	12%	-13
O=C(Cc1ccccc1)NNC(=O)c1ccc(NC(=O)c2ccccc2)cc1	9	-11%	-19%	-8
Cc1nn(-c2ccc(F)cc2)c(-n2cccc2)c1C(=O)N1CCN(C(=O)c2ccco2)CC1	-1	u	u	-5
CCOC(=O)Cc1csc(NC(=O)C(NC(=O)C2CCCCC2)C(C)C)n1 (stereo not drawn)	2	-7%	u	10
COc1ccccc1CNC(=O)CCn1c(=O)[nH]c2ccsc2c1=O	2	1µM*	u	-5
Cc1cccc(OCC(=O)NCC(=O)N/N=C/c2ccc(O)cc2O)c1	-1	10µM*	u	14
CN(CC(=O)O)Cc1nc2ccccc2[nH]1	28*	x	106%	48
O=C(Nc1ccccc1)O/N=C/c1ccccc1Cl	54*	x	15%	64*
C=CCN1C(=O)c2ccccc2NC1c1ccc(Br)s1 (stereo not drawn)	-6	13µM*	10µM*	-6
O=CNCCCc1nc2ccccc2n1CCc1ccccc1	-2	-2%	3%	35
CCCCn1c(C)cc2c(c1=O)[C@H]1O[C@](CCCC)(Cc3c1ccc1ccccc31)O2	-2	-20%[5.75 µM]	6%[5.75 µM]	i
Cc1ccc(Nc2nc(N)[nH]c(=O)c2N=O)cc1	-5	u	u	-2
N#Cc1nc(Cc2ccccc2)oc1NCc1cccnc1	-1	u	u	-6
CC(C)(C)OC(=O)N1CCCC1C(=O)NC1COC2CC(n3ccc(=O)[nH]c3=O)OC12 (stereo not drawn)	-2	x	x	-7
O=C(Nc1ccc2c(c1)OCO2)c1ccc(Cl)s1	78*	x	170%	81*
Cc1ccc(C2C3=C(CC(C)(C)CC3=O)OC3=C2C(=O)CC(C)(C)C3)cc1	-5	10µM*	-6%	-1
CCC(CO)Oc1cc(NC(=O)c2ccc(F)cc2)c2ncn(C(C)C)c2c1 (stereo not drawn)	x	0%	u	x
O=C(Cc1ccc(Cl)cc1Cl)OCC(=O)N1CCN(C(=O)c2ccco2)CC1	10	26%	23%	9
Cc1nnsc1C(=O)N1CCCC(N2CCN(c3ccc(F)cc3)CC2)C1 (stereo not drawn)	-1	0%	33%	3
CCOC(=O)c1[nH]c(C)c(C(=O)N2CCN(c3cccc(Cl)c3)CC2)c1C	-1	10µM*	0%	-9
O=C(Nc1ccc2c(c1)OCCO2)c1cc2sccc2n1Cc1ccccc1	24	u	u	126*
COc1cccc(/C=C/C(=O)Nc2ccccc2N2CCOCC2)c1	29*	60%	-17%	44
O=C(NCCc1ccc(Cl)cc1)c1ccc2nccnc2c1	52*	155%	111%	67*
O=C(Nc1ccccc1)Nc1ccc(F)cc1F	40*	84%	-1%	96*
OC1CCCN(C(=S)Nc2ccc(SC(F)F)cc2)C1 (stereo not drawn)	27*	60%	114%	34*
C#CCOCCOCCOCCNc1nc(N2CCN(C(=O)CCCCCCCCCCNC(=O)[C@H](CO)n3cc(CCCSC)nn3)CC2)nc(N2CCN(C(=O)CCCCCCCCCCNC(=O)[C@@H]([C@H](C)O)n3cc(C)nn3)CC2)n1	x	0.29µM*	0.093µM*	x
COC(=O)c1ccc(Nc2c([N+](=O)[O-])c(=O)oc3ccccc23)cc1	2	-13%	u	21
